Data: the supplement of paper PMC6897291

Tests used:
U-2932 [1] = assay: growth inhibition by drug alone (1 - RLU/untreated control) (fraction); higher = stronger inhibition; conditions: 177Lu-lilotomab satetraxetan 0 ug/ml
Procedure, shortened: (§1)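 Plates pre-printed with the Selleck Cambridge Cancer Compound library at 10/100 nM (RIVA) or 10/1,000 nM (U-2932) received 3,000 cells/well. These cells had been washed after 18 h untreated or with a radiolabelled anti-CD37 antibody conjugate (~600 MBq/mg; 0.5 µg/ml RIVA, 1 µg/ml U-2932). Growth inhibition was obtained from RealTime-Glo luminescence in relation to untreated no-drug wells. Each daily read from day 3, taken after 1 h at 37°C, was converted as 1 − RLU/mean of 48 such wells per plate.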

RIVA [2] = assay: as above; conditions: 177Lu-lilotomab satetraxetan 0 ug/ml
Procedure, shortened: as §1

U-2932 [3] = assay: growth inhibition by drug plus 177Lu-lilotomab satetraxetan (1 - RLU/untreated control) (fraction); higher = stronger inhibition; conditions: 177Lu-lilotomab satetraxetan 1 ug/ml
Procedure, shortened: as §1

RIVA [4] = assay: as above; conditions: 177Lu-lilotomab satetraxetan 0.5 ug/ml
Procedure, shortened: as §1

SMILES	growth inhibition by drug alone (U-2932 [1]; 10 nM, time (day): 3)	growth inhibition by drug alone (U-2932 [1]; 10 nM, time (day): 4)	growth inhibition by drug alone (U-2932 [1]; 10 nM, time (day): 5)	growth inhibition by drug alone (U-2932 [1]; 10 nM, time (day): 6)	growth inhibition by drug alone (U-2932 [1]; 1000 nM, time (day): 3)	growth inhibition by drug alone (U-2932 [1]; 1000 nM, time (day): 4)	growth inhibition by drug alone (U-2932 [1]; 1000 nM, time (day): 5)	growth inhibition by drug alone (U-2932 [1]; 1000 nM, time (day): 6)	growth inhibition by drug alone (RIVA [2]; 10 nM, time (day): 3)	growth inhibition by drug alone (RIVA [2]; 10 nM, time (day): 4)	growth inhibition by drug alone (RIVA [2]; 10 nM, time (day): 5)	growth inhibition by drug alone (RIVA [2]; 10 nM, time (day): 6)	growth inhibition by drug alone (RIVA [2]; 100 nM, time (day): 3)	growth inhibition by drug alone (RIVA [2]; 100 nM, time (day): 4)	growth inhibition by drug alone (RIVA [2]; 100 nM, time (day): 5)	growth inhibition by drug alone (RIVA [2]; 100 nM, time (day): 6)	growth inhibition by drug plus 177Lu-lilotomab satetraxetan (U-2932 [3]; 10 nM, time (day): 3)	growth inhibition by drug plus 177Lu-lilotomab satetraxetan (U-2932 [3]; 10 nM, time (day): 4)	growth inhibition by drug plus 177Lu-lilotomab satetraxetan (U-2932 [3]; 10 nM, time (day): 5)	growth inhibition by drug plus 177Lu-lilotomab satetraxetan (U-2932 [3]; 10 nM, time (day): 6)	growth inhibition by drug plus 177Lu-lilotomab satetraxetan (U-2932 [3]; 1000 nM, time (day): 3)	growth inhibition by drug plus 177Lu-lilotomab satetraxetan (U-2932 [3]; 1000 nM, time (day): 4)	growth inhibition by drug plus 177Lu-lilotomab satetraxetan (U-2932 [3]; 1000 nM, time (day): 5)	growth inhibition by drug plus 177Lu-lilotomab satetraxetan (U-2932 [3]; 1000 nM, time (day): 6)	growth inhibition by drug plus 177Lu-lilotomab satetraxetan (RIVA [4]; 10 nM, time (day): 3)	growth inhibition by drug plus 177Lu-lilotomab satetraxetan (RIVA [4]; 10 nM, time (day): 4)	growth inhibition by drug plus 177Lu-lilotomab satetraxetan (RIVA [4]; 10 nM, time (day): 5)	growth inhibition by drug plus 177Lu-lilotomab satetraxetan (RIVA [4]; 10 nM, time (day): 6)	growth inhibition by drug plus 177Lu-lilotomab satetraxetan (RIVA [4]; 100 nM, time (day): 3)	growth inhibition by drug plus 177Lu-lilotomab satetraxetan (RIVA [4]; 100 nM, time (day): 4)	growth inhibition by drug plus 177Lu-lilotomab satetraxetan (RIVA [4]; 100 nM, time (day): 5)	growth inhibition by drug plus 177Lu-lilotomab satetraxetan (RIVA [4]; 100 nM, time (day): 6)
Cc1nc(Nc2ncc(C(=O)Nc3c(C)cccc3Cl)s2)cc(N2CCN(CCO)CC2)n1	-0.00248	-0.0473	-0.15	-0.0827	0.487	0.65	0.693	0.752	0.376	0.323	0.282	0.128	0.779	0.826	0.856	0.867	-0.0537	-0.0412	-0.0107	0.0287	0.607	0.75	0.816	0.88	0.558	0.581	0.582	0.575	0.838	0.89	0.901	0.91
CC(C=CC(=O)NO)=CC(C)C(=O)c1ccc(N(C)C)cc1 (stereo not drawn) [Trichostatin A (TSA)]	0.0657	0.0558	0.00424	-0.0676	0.98	0.983	0.983	0.983	0.0108	-0.0626	-0.0672	-0.162	0.651	0.317	0.223	0.132	0.0166	0.0461	0.0335	0.0848	0.981	0.983	0.984	0.984	0.467	0.537	0.547	0.561	0.854	0.798	0.783	0.763
CCN(CC)CCCCNc1ncc2cc(-c3cc(OC)cc(OC)c3)c(NC(=O)NC(C)(C)C)nc2n1	-0.118	-0.118	-0.0732	-0.00128	-0.114	-0.0849	-0.071	0.0716	-0.21	-0.246	-0.227	-0.211	-0.356	-0.38	-0.379	-0.398	-0.0428	0.00417	0.0568	0.152	-0.156	-0.0951	-0.0251	0.158	0.539	0.564	0.587	0.597	0.393	0.447	0.445	0.439
O=C(NOC[C@H](O)CO)c1ccc(F)c(F)c1Nc1ccc(I)cc1F	0.189	0.198	0.0482	0.0357	0.152	0.19	0.102	0.0951	0.198	0.141	0.026	-0.212	0.191	0.122	0.0195	-0.189	0.138	0.163	0.15	0.218	0.162	0.231	0.189	0.269	0.487	0.514	0.508	0.496	0.552	0.532	0.512	0.467
